Our source for the composite z-score and z-score values is PubChem BioAssay.

Active and inactive are the calls of the source.

In experiment [1] the test system is Plasmodium falciparum Sir2 (PF13_0152, Sir2A). Put plainly: Plasmodium falciparum Sir2A binding compounds – biochemical, small-molecule microarray, 635 nm fluorescence, primary screen (AID 1098).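 Note: score merges spot fluorescence intensity with its signal-to-noise ratio.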 To be noted: fluorescence 635 nm, higher = more signal.
Experiment [2] can be described thus: probe aDKK1 binding to arrayed compounds – biochemical, biotinylated probe, 635/667 nm fluorescence, primary screen (AID 1099).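 Note: score merges 667nm spot fluorescence with signal to noise across triplicate slides.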 To be noted: small-molecule microarray, higher = more signal.
The nature of experiment [3]: probe aCHRDL2 binding to arrayed compounds – biochemical, biotinylated probe, 635/667 nm fluorescence, primary screen (AID 1100). To be noted: small-molecule microarray, higher = more signal.
Experiment [4] can be described thus: change in splice reporter luminescence, either direction, cell-based, HEK293, spliceosome inhibition project, primary screen (AID 1101).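 Note: HEK293 cells carrying a splicing-competent luciferase reporter gene; test concentration not given here.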 To be noted: HEK293 splicing luciferase reporter, 24 h, higher = more signal, called active from +8 up or from −8 down. On the technique in general: In a reporter assay the amount or activity of a reporter protein is the signal.

Experiment [5] has as its target Fibroblast growth factor 10 (Homo sapiens) (UniProt O15520). Briefly: compounds binding fibroblast growth factor 10 – biochemical, small-molecule microarray, 635 nm fluorescence, primary screen (AID 1102). To be noted: FGF10 binding, fluorescence 635 nm, higher = more signal.
The subject of experiment [6] is glycogen synthase kinase-3 (GSK3A per assay name; protocol says GSK3B). Put plainly: compounds binding glycogen synthase kinase-3 – biochemical, small-molecule microarray, 635 nm fluorescence, GSK3A, primary screen (AID 1103). Note: the record names both GSK3A and GSK3B. To be noted: fluorescence 635 nm, higher = more signal.
The target of experiment [7] is Epidermal growth factor receptor (Homo sapiens) (UniProt P00533). Briefly: compounds binding epidermal growth factor receptor – biochemical, small-molecule microarray, 635 nm fluorescence, primary screen (AID 1104).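 Note: score merges 667 nm emission intensity with spot signal to noise over triplicate slides.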 The following applies: EGFR binding, higher = more signal.
Experiment [8] addresses Follistatin-related protein 3 (Homo sapiens) (UniProt O95633). Put plainly: compounds binding follistatin-related protein 3 – biochemical, small-molecule microarray, 635 nm fluorescence, primary screen (AID 1105).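 Note: score merges emission near 667 nm and signal to noise per printed spot across three slides.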 To be noted: FSTL3 binding, higher = more signal.
Experiment [9] has as its target Dickkopf-related protein 1 (Homo sapiens) (UniProt O94907). Put plainly: small molecules binding DKK1 protein – biochemical, small-molecule microarray, 635 nm fluorescence scan, primary screen (AID 1106).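 Note: score merges emission near 667 nm with signal to noise over three replicate slides.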 The following applies: higher = more signal.
The subject of experiment [10] is Inhibin beta A chain (activin A). Put plainly: small molecules binding activin A – biochemical, small-molecule microarray, 635 nm fluorescence scan, primary screen (AID 1107).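 Note: mouse activin A protein probed at 4.33 µg/mL on printed slides; score merges bound-protein fluorescence near 667 nm with spot signal-to-noise.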 The following applies: INHBA, higher = more signal.
Experiment [11] relates to Human papillomavirus type 1a protein E7 (residues 44-93). Briefly: small molecules binding HPV E7 44-93 – biochemical, small-molecule microarray, residues 44-93, 635 nm fluorescence, primary screen (AID 1108).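 Note: E7 fragment applied at 1 µg/mL in TBST for 1 h at 4 C; score combines spot fluorescence with its signal to noise ratio.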 The following applies: fluorescence 635 nm, higher = more signal.
Experiment [12] is described as follows: hepatitis C replication reporter changes, two-sided – Huh7 cells, luciferase reporter, HCV replication inhibitor project, primary screen (AID 1109).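 Note: huh7 hepatoma cells harbouring a luciferase neomycin HCV replicon reporter; luciferase luminescence as measure of HCV replicon replication; test concentration not given here.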 The following applies: Huh7 HCV replicon luciferase reporter, 48 h; higher = more signal.
The target of experiment [13] is Left-right determination factor 2 (Homo sapiens) (UniProt O00292). Briefly: small molecules binding LEFTY2 protein – biochemical, small-molecule microarray, 635 nm fluorescence scan, primary screen (AID 1110). The following applies: higher = more signal.
The target in experiment [14] is Calmodulin-1 (Homo sapiens) (UniProt P0DP23). Put plainly: small molecules binding calmodulin-1 with EGTA – biochemical, small-molecule microarray, Cy5-labelled CALM1, profiling panel (AID 1111).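 Note: labelled calmodulin applied in Tris saline Tween buffer holding calcium plus EGTA and DTT.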 The following applies: Cy5-CALM1 binding fluorescence, higher = more signal.
The target is the same in experiment [15]. Put plainly: small molecules binding Ca-loaded calmodulin-1 – biochemical, small-molecule microarray, Cy5-labelled CALM1, plus calcium, artefact control for SMM control-protein annotation, profiling panel (AID 1112).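 Note: score merges spot fluorescence with signal to noise from triplicate slides.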 To be noted: Cy5-CALM1 binding fluorescence, higher = more signal.
The nature of experiment [16]: probe aWnt5a binding to arrayed compounds – biochemical, biotinylated probe, 635/667 nm fluorescence, primary screen (AID 1113).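 Note: score merges 667 nm fluorescence intensity with signal-to-noise per printed feature.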 The following applies: small-molecule microarray, higher = more signal.
A short description of experiment [17]: probe aShh binding to arrayed compounds – biochemical, biotinylated probe, 635/667 nm fluorescence, primary screen (AID 1114).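 Note: probe is biotin-labelled aShh protein from a stem cell growth factor screen; measures binding of labelled protein to compounds printed on the slide; score merges feature fluorescence at 667 nm with signal-to-noise.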 To be noted: small-molecule microarray, higher = more signal.
A short description of experiment [18]: probe aNog binding to arrayed compounds – biochemical, biotinylated probe, 635/667 nm fluorescence, primary screen (AID 1115).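 Note: probe is biotinylated aNog protein used at 0.15 µg/mL for 1 h at 4 C; z-score combines 667 nm fluorescence of each spot with its signal to noise.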 The following applies: small-molecule microarray, higher = more signal.
Experiment [19] addresses Torsin-1A-interacting protein 1 (Homo sapiens) (UniProt Q5JTV8). Put plainly: compound microarray binding of lysate hLAP1 – cell lysate, small-molecule microarray, COS7 lysate, 635/667 nm fluorescence, primary screen (AID 1116). The following applies: 635 nm fluorescence, higher = more signal.
Experiment [20] concerns the target Alpha-bungarotoxin (Bungarus multicinctus) (UniProt P60615). Put plainly: compounds binding labelled alpha-BTX control protein – biochemical, small-molecule microarray, Alexa647 label, 635/667 nm fluorescence, artefact control for SMM control protein annotation, profiling panel (AID 1117). The following applies: alpha-BTX-A647 binding fluorescence, higher = more signal.

Chain of Dickkopf-related protein 1 (Homo sapiens) (O94907 whole entry, looked up): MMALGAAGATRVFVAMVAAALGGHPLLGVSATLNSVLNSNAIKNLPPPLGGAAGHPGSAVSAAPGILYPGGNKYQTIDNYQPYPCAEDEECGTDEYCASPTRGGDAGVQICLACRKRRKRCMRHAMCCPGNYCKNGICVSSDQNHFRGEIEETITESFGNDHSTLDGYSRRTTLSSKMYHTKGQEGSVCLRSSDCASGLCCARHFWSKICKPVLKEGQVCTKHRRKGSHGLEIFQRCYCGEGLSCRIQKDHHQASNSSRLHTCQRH
Chain of Alpha-bungarotoxin (Bungarus multicinctus) (P60615 whole entry, looked up): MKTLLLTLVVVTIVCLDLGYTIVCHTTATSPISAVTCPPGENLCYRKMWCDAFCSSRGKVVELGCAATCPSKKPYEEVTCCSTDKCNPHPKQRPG
Chain of Torsin-1A-interacting protein 1 (Homo sapiens) (Q5JTV8 whole entry, looked up): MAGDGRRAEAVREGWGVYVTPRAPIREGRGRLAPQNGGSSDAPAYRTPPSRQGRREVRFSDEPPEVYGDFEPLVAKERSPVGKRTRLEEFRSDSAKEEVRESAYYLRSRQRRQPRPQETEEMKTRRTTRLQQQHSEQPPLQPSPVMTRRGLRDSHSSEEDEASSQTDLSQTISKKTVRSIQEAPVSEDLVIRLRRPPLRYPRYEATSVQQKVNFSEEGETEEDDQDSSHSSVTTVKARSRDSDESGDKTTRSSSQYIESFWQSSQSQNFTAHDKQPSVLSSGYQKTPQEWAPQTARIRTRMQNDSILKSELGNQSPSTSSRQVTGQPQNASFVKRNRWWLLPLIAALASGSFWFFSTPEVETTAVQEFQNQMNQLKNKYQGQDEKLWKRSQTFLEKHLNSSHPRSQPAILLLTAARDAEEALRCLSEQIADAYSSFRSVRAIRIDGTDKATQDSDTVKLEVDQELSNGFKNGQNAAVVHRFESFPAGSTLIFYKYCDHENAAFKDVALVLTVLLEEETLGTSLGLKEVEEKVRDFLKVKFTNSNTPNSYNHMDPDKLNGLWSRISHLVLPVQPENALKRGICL
Chain of Follistatin-related protein 3 (Homo sapiens) (O95633 whole entry, looked up): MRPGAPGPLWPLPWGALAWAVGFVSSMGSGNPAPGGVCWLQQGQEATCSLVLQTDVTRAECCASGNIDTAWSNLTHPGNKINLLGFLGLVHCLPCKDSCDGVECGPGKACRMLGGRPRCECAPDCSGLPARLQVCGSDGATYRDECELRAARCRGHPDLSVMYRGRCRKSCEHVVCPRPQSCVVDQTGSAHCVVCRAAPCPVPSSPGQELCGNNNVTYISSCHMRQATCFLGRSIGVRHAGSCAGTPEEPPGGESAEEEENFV
Chain of Left-right determination factor 2 (Homo sapiens) (O00292 whole entry, looked up): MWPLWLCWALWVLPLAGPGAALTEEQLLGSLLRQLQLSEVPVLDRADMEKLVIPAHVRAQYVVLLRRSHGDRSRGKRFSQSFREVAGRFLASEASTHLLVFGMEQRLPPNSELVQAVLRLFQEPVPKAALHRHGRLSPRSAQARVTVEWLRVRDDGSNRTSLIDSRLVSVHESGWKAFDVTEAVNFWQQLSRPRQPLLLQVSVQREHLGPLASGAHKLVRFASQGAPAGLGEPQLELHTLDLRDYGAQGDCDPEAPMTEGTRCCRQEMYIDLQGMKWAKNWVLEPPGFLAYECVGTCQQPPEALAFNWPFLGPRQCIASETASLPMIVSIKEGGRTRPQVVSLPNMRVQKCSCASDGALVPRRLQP
Chain of Fibroblast growth factor 10 (Homo sapiens) (O15520 whole entry, looked up): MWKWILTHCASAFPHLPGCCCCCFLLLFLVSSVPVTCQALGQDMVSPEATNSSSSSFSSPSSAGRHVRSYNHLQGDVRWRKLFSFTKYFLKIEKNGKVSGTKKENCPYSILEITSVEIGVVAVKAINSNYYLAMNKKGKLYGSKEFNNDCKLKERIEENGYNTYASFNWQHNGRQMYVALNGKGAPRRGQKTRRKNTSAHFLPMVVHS
Chain of Epidermal growth factor receptor (Homo sapiens) (P00533 whole entry, looked up): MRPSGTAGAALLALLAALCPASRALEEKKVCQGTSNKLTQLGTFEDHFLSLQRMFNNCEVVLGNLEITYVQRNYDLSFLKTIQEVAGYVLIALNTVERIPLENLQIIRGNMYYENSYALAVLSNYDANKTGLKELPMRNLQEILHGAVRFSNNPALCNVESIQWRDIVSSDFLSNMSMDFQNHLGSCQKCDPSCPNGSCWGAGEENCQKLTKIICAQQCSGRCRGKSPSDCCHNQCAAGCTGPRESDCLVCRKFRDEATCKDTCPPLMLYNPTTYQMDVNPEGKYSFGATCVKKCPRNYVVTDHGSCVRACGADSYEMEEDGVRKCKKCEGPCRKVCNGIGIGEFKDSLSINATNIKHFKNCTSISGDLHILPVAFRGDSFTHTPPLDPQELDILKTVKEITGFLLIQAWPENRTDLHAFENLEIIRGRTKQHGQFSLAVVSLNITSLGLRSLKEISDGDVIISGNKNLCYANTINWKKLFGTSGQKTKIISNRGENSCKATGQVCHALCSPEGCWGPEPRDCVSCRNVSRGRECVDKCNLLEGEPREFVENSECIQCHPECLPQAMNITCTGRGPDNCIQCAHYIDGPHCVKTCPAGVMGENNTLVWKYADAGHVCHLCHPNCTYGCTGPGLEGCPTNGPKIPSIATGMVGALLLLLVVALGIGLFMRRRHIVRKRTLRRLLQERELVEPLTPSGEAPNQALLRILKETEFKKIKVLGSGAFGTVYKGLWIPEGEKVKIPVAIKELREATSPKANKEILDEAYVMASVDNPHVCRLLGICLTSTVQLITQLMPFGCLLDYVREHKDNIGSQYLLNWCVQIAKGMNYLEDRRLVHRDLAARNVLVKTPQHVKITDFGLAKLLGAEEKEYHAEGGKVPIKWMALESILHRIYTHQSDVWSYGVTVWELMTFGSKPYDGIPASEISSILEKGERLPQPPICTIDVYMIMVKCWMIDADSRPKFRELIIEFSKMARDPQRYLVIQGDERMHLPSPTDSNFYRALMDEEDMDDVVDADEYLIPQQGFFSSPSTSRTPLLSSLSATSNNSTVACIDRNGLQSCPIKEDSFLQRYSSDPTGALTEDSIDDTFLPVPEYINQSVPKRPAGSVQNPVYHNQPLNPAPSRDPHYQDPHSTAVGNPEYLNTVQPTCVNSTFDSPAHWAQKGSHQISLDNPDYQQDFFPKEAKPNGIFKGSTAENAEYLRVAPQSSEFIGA

On to `CC1CC/C=C\[C@H]2OC34C=CCN(C(C)(C)C)C(=O)[C@H]3N(C(CO)C(C)C)C(=O)[C@@H]4C2C(=O)O1` (stereo not given in full), for which the composite z-score is 0.337 in experiment [1]; -0.193 in experiment [2]; -0.347 in [3]; 0.352 in experiment [5]; 0.156 in experiment [6]; -0.33 in [7]. Moreover, the composite z-score in [8] is 0.27; in experiment [9], 0.391; in experiment [10], 0.524; in [11], -1.26; in experiment [13], 0.272; in experiment [14] it was -0.745. In addition, the composite z-score is -0.554 in [15]; -0.0882 in experiment [16]; 0.0469 in experiment [17]; -0.316 in [18]; 0.952 in [19]; -0.62 in [20]. Moreover, the figures for the z-score in experiment [4] and in experiment [12] were 0.792 (inactive) and 0.434, respectively.

Turning to `NC(=O)NCC#Cc1ccc2c(c1)[C@]1(C(=O)N2)[C@H](C(=O)N2CCN(c3ncccn3)CC2)[C@H]2C(=O)O[C@H](c3ccccc3)[C@H](c3ccccc3)N2[C@@H]1c1ccc(OCCO)cc1`, the composite z-score in experiment [1] was 0.695; in experiment [2], 0.23; in experiment [3] it was 0.433; in experiment [5] it was 0.766; in experiment [6], -0.364; in [7] it was 0.669. Also, the composite z-score turned out to be 1.08 in [8]; 0.151 in experiment [9]; 0.926 in [10]; 1.23 in experiment [11]; 0.0996 in experiment [13]; 0.756 in experiment [14]. Further, the composite z-score was 0.514 in experiment [15]; 0.0775 in [16]; -0.0553 in [17]; 0.833 in experiment [18]; 0.572 in experiment [19]; 1.42 in experiment [20]. The z-score was -0.245 (inactive) in experiment [4] and -1.6 in experiment [12].

As for `C=C(CCCC)/C(=C/C[C@H](OC(C)=O)c1ccc(OCCO)cc1)c1cc(C(=O)OC)ccc1OC`, the composite z-score in [1] was 1.58; in experiment [2], -0.131; in experiment [3], 0.104; in experiment [5], 1; in experiment [6] it was 0.699; in experiment [7], -0.616. Moreover, the composite z-score in experiment [8] is 0.613; in experiment [9], -0.304; in experiment [10], 0.562; in [11], 1.37; in experiment [13], -0.399; in experiment [14], 0.142. Besides, the composite z-score in [15] is -0.212; in experiment [16] it was 0.027; in [17] it was -0.221; in experiment [18] it was -0.132; in experiment [19], 0.405; in experiment [20] it was 0.558. Also, the z-score in experiment [4] was 0.0591 (inactive); in experiment [12], -1.69.

With `CC(C)=CCCC(C)=CC(O)C1C=CC2C(=O)N(c3ccccc3)C(=O)C2N1Nc1ccccc1F` (stereo not given), the composite z-score in [1] was found to be 1.33; in experiment [2], 0.0643; in [3], 0.0744; in experiment [5] it was 0.85; in experiment [6] it was 0.403; in experiment [7], 0.329. Besides, the composite z-score in experiment [8] was 0.587; in experiment [9] it was -0.0093; in experiment [10], 0.418; in [11] it was 0.961; in experiment [13], -0.0742; in experiment [14], 1.67. Also, the composite z-score in [15] is -0.132; in [16] it was -0.171; in experiment [17], -0.414; in experiment [18], -0.196; in [19], 2.19; in experiment [20], 0.529. Moreover, the z-score is -0.652 (inactive) in [4] and -1.43 in experiment [12].

As for `[N-]=[N+]=Nc1ccccc1C[C@]1(C(=O)O)N=C(c2ccc(OCCCO)cc2)O[C@H]1c1ccccc1`, the composite z-score in experiment [1] was 1.71; in experiment [2] it was 0.336; in experiment [3], 0.724; in experiment [5] it was 0.143; in [6] it was 0.0096; in [7], -0.839. In addition, the composite z-score was 0.195 in experiment [8]; -0.689 in experiment [9]; 0.86 in experiment [10]; 1.36 in [11]; -1.07 in experiment [13]; 0.163 in [14]. Moreover, the composite z-score was 0.943 in [15]; 0.2 in experiment [16]; -0.0337 in experiment [17]; 0.564 in experiment [18]; 0.764 in experiment [19]; 0.618 in experiment [20]. Besides, the z-score in [4] is -0.918 (inactive); in experiment [12], 0.939.
